Measured values: PubChem BioAssay (NCATS)
Values joined by “and” are separate entries in the source; they are usually repeats but may differ in a detail not shown here. Identical values can stand only once. Results filed as inconclusive are left out. A call without a number means that no potency is given here. Unmarked numbers belong to inactive results. Active and inactive are the calls of the source. The call rests on the fitted dose curve; in most records, active means well fitted curve in the direction sought with a large enough effect; inconclusive means small, poorly fitted or top-dose-only effect, or another doubt; inactive means no such curve, though single readings can be large; an effect the other way counts as inactive or inconclusive.

How the values were obtained:
[1] = Primary qHTS for inhibitors of nuclear receptor binding SET domain protein 2 (NSD2) in an isogenic RCH-ACV NSD2 p.E1099K mutant (9B) (AID 1645876); further: nearly all actives have a fitted effect of over 70% in size; further: potency means the concentration at half of the fitted maximal effect
[2] = Primary qHTS for inhibitors of nuclear receptor binding SET domain protein 2 (NSD2) in an RCH-ACV wild type WT cells (2C) (AID 1645877); further: nearly all actives have a fitted effect of over 70% in size; further: potency means the concentration at half of the fitted maximal effect
[3] = molecular target: Glutathione peroxidase 1 (Homo sapiens) (UniProt P07203); assay: Primary qHTS Assay for Inhibitors of Recombinant Selenoprotein Glutathione Peroxidase 1 (GPX1) (AID 1845191); further: nearly all actives have a fitted effect of over 65% in size
Method in brief: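 NADPH consumption tracked by fluorescence at 340/450 nm between t=0 and t=15 min, room temperature. Final mix: 10 nM GPX1, 100 nM glutathione reductase, 1 mM GSH, 0.5 mM NADPH, 0.5 mM cumene hydroperoxide, 0.01% BSA; 30 min compound–enzyme preincubation.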

Chain of Glutathione peroxidase 1 (Homo sapiens) (P07203 whole entry, looked up): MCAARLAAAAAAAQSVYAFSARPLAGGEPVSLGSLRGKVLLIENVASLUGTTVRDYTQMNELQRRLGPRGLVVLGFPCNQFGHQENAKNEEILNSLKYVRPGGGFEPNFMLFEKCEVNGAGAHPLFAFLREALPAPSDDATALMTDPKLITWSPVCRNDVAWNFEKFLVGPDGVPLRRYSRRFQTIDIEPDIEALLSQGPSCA

Row | Compound | Potency [1] | Potency [2] | Potency [3] | activity change, negative = viability loss [1] | activity change, negative = cell killing [2]
1 | CC1(C(=O)O)CCCC2(C)C3CCC4CC3(CCC12)CC4=O (stereo unspecified) | inactive | inactive | inactive |  | 
2 | CC1(C)CC2C(O)c3cocc3CC(C)(O)C2C1 (stereo unspecified) | inactive | inactive | inactive |  | 
3 | CC(=O)CC1CCC(C(C)C(=O)OCC(O)CO)O1 (stereo unspecified) | inactive | inactive | inactive |  | 
4 | O=C1NC(=O)C(c2cn(-c3ccccc3)nc2-c2ccc(F)cc2)N1 (stereo unspecified) | inactive | inactive | inactive |  | 
5 | CC1CCC2(OC1)OC1CC3C4CCC5C[C@@H](O[C@@H]6O[C@H](CO[C@@H]7OC[C@@H](O)[C@H](O)[C@H]7O)[C@H](O)[C@H](O)[C@H]6O)CC[C@]5(C)C4CC[C@]3(C)C1C2C (stereo partly specified) | inactive | inactive | inactive |  | 
6 | C=CC1(C)C=C2C(=O)OC(=O)C3=C(CCCC3(C)C)C2(O)CC1 (stereo unspecified) | inactive | inactive | inactive |  | 
7 | OC[C@H]1O[C@@H](Oc2cc(O)c3c(c2)O[C@@H](c2ccc(O)cc2)[C@H](O)C3)[C@H](O)[C@@H](O)[C@@H]1O | inactive | inactive | inactive |  | 
8 | CCCC1(c2ccccc2)NC(=O)N(CC(=O)N(C)Cc2c(F)cccc2Cl)C1=O (stereo unspecified) | inactive | inactive | inactive |  | 
9 | COc1cc(C2Oc3c(OC)cc(CCCO)cc3C2CO)ccc1O[C@H]1O[C@H](C)[C@@H](O)[C@H](O)[C@@H]1O (stereo partly specified) | inactive | inactive | inactive |  | 
10 | CC1CCC2(C(=O)O)CCC3(C)C(=CCC4C5(C)CCC(O)C(C)(CO)C5CCC43C)C2C1(C)O (stereo unspecified) | inactive | inactive | inactive |  | 
11 | CC(=O)CCC1=C(C)C(O[C@@H]2O[C@H](CO)[C@@H](O)[C@H](O)[C@H]2O)C(O)CC1(C)C (stereo partly specified) | inactive | inactive | inactive |  | 
12 | COc1cc(O)c2c(c1)C1=CC(O)C(O)CC1(C)OC2=O (stereo unspecified) | inactive | inactive | inactive |  | 
13 | C=CC/C=C\C/C=C\CCCCCCCc1cccc(O)c1C(=O)O | inactive | inactive | inactive |  | 
14 | O=C(O)C(O[C@@H]1O[C@H](CO[C@@H]2O[C@H](CO)[C@@H](O)[C@H](O)[C@H]2O)[C@@H](O)[C@H](O)[C@H]1O)c1ccccc1 (stereo partly specified) | inactive | inactive | inactive |  | 
15 | C=C1CCC2C(C)(C(=O)O)CCCC2(C)C1CC/C(=C\CO)CO (stereo unspecified) | inactive | inactive | inactive |  | 
16 | COCCN1CCN(Cc2ccc(-c3n[nH]c4c3C(=O)c3c(NC(=O)NN5CCOCC5)cccc3-4)cc2)CC1 | 45.9 nM (active) and 59 nM (active) | 36.5 nM (active) and 52.5 nM (active) | inactive |  | 
17 | COC(=O)Cc1cc2c(c([N+](=O)[O-])c1)N(C(=O)CC[C@H](N)C(=O)O)CC2 | inactive | inactive | inactive |  | 
18 | C=C(C(=O)O)C1CCC2(C)CCC(O)C(C)(O)C2C1 (stereo unspecified) | inactive | inactive | inactive |  | 
19 | C=CC1C(OC2OC(CO)C(O)C(O)C2O)OC=C(C(=O)OC)C1CC1CC(=O)CC(CCc2ccc(O)cc2)O1 (stereo unspecified) | inactive | inactive | inactive |  | 
20 | CC1(C)CC[C@]2(C(=O)O[C@@H]3O[C@H](CO)[C@@H](O)[C@H](O)[C@H]3O)CC[C@]3(C)C(=CCC4[C@@]5(C)CC[C@H](O[C@@H]6O[C@H](C(=O)O)[C@@H](O)[C@H](O)[C@H]6O)[C@@](C)(CO)C5CC[C@]43C)C2C1 (stereo partly specified) |  |  | inactive | 3.1% [at 9.23 µM] | 4.55% [at 9.23 µM]
21 | CNC12CC3C[C@@](C)(C1)C[C@](C)(C3)C2 | inactive | inactive | inactive |  | 
22 | COC1C(CO)OC(n2cnc3c(=O)[nH]cnc32)C1O (stereo unspecified) | inactive | inactive | inactive |  | 
23 | CC(=O)O[C@@H]1[C@@H](O)[C@H](C)O[C@@H](O[C@H]2[C@@H]3C=CO[C@@H](O[C@@H]4O[C@H](CO)[C@@H](O)[C@H](O)[C@H]4O)[C@@H]3[C@@]3(CO)O[C@@H]23)[C@@H]1OC(=O)/C=C/c1ccccc1 | inactive | inactive | inactive |  | 
24 | CC(=O)OC[C@H]1O[C@H](O[C@]2(CO)O[C@H](CO)[C@@H](OC(=O)/C=C/c3ccccc3)[C@@H]2O)[C@H](O)[C@@H](O)[C@@H]1O | inactive | inactive | inactive |  | 
25 | CC(O)/C=C/C1(O)C2(C)COC1(C)CC(O)C2 (stereo unspecified) | inactive | inactive | inactive |  | 
26 | C[C@@H]1C[C@@H](O)[C@@]23CO[C@@H](O)[C@@H]2CCC[C@@H]3[C@@]12C[C@@H](c1ccoc1)OC2=O | inactive | inactive | inactive |  | 
27 | CC(=O)OC1C(O)C2C(C)C3=CC(=O)OC3(O)CC2C2(C)CCCC(C)(CO)C12 (stereo unspecified) | inactive | inactive | inactive |  | 
